Data on 5 molecules can be found in PubChem BioAssay (NCI).

SMILES strings stand for the structures. The panel holds about 83,000 compounds, 20% with a hit somewhere; the sample as a whole holds those more often.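 Activity criterion: percent growth below 10, measured after cells in 96-well plates were exposed to a single compound concentration for 48 hours.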 A number with no mark means an inactive call. The source made the active and inactive calls.

Assay in all cases: NCI-60 one-dose screen, 48 h (100 = growth as untreated, 0 = no growth, -100 = all killed)
Experiment [1] concerns HCT-15 colon. To be noted: 10 µM unless noted.
The test system of experiment [2] is HT29 colon. Particulars: 10 µM unless noted.
Experiment [3] concerns SNB-75 CNS. Particulars: 10 µM unless noted.
Experiment [4] concerns SNB-19 CNS. To be noted: 10 µM unless noted.
The subject of experiment [5] is U251 CNS. To be noted: 10 µM unless noted.
Experiment [6] has as its system PC-3 prostate. Particulars: 10 µM unless noted.
In experiment [7] the test system is SK-MEL-5 melanoma. Particulars: 10 µM unless noted.
Experiment [8] has as its system UACC-62 melanoma. Particulars: 10 µM unless noted.
Experiment [9] relates to LOX IMVI melanoma. To be noted: 10 µM unless noted.
For experiment [10], the system named is SK-MEL-28 melanoma. Particulars: 10 µM unless noted.
Experiment [11] relates to SK-MEL-2 melanoma. Particulars: 10 µM unless noted.
Experiment [12] has as its system EKVX NSCLC. Particulars: 10 µM.
The subject of experiment [13] is SN12C renal. Particulars: 10 µM unless noted.
The subject of experiment [14] is TK-10 renal. To be noted: 10 µM unless noted.
For experiment [15], the system named is ACHN renal. To be noted: 10 µM unless noted.
For experiment [16], the system named is CAKI-1 renal. Particulars: 10 µM unless noted.
Experiment [17] relates to MOLT-4 leukemia. To be noted: 10 µM unless noted.
For experiment [18], the system named is UO-31 renal. To be noted: 10 µM unless noted.
Experiment [19] concerns A498 renal. To be noted: 10 µM unless noted.
For experiment [20], the system named is CCRF-CEM leukemia. Particulars: 10 µM.

With `COc1ccc(Oc2[nH]n(C3=Nc4ccccc4Sc4ccccc43)c(=O)c2C#N)cc1`, the growth in experiment [1] is 101%; in [2] it was 113%; in experiment [3] it was 121%; in [4] it was 101%; in [5], 107%; in [6], 82.8%. Also, the growth in [7] is 84.8%; in [8], 69.9%; in [9], 95.3%; in [10], 108%; in experiment [11], 101%; in [12], 94.4%. For the same molecule, the growth in [13] was 102%; in [14], 108%; in experiment [15] it was 89.5%; in [16] it was 92.4%; in [17] it was 107%.

Consider `N=c1c2c(=O)n3c(nc2nc2sc4ccc(Cl)cc4n12)-c1ccccc1Sc1ccccc1-3`, for which the growth is 13.6% in experiment [1]; 26.8% in experiment [2]; 18.6% in experiment [3]; 30.5% in experiment [4]; 24.7% in [5]; 11.2% in experiment [6]. In addition, the growth in experiment [7] is -2.17% (active); in experiment [8], -26% (active); in [9], 24.2%; in experiment [10], 29.3%; in experiment [11], 7.77% (active); in experiment [12], 9.46% (active). Besides, the growth is -5.37% (active) in experiment [18]; 47% in [14]; 14.7% in [15]; 6.62% (active) in experiment [16]; 47.1% in experiment [19]; 12.5% in experiment [20]. Also, the growth in experiment [17] is 8.17% (active).

As for `NNC(=O)CNc1ccc2ccccc2c1`, the growth is 110% in [1]; 106% in [2]; 104% in [3]; 109% in experiment [4]; 101% in experiment [5]; 98% in experiment [6]. The growth is 101% in [7]; 98.8% in experiment [8]; 96% in [9]; 125% in experiment [10]; 98.7% in [11]; 105% in experiment [12]. The growth in experiment [18] was 70.9%; in [14], 119%; in experiment [15], 101%; in experiment [16] it was 106%; in [19] it was 107%; in experiment [17], 83.6%.

Regarding `CC(=O)O.[In]`, the growth was 109% in experiment [1]; 105% in experiment [2]; 90.6% in [3]; 109% in experiment [4]; 98.8% in experiment [5]; 99.7% in [6]. In addition, the growth was 95.2% in experiment [7]; 102% in experiment [8]; 35.3% in [9]; 112% in experiment [10]; 98.4% in [11]; 109% in experiment [13]. The growth in [18] is 88.4%; in experiment [14] it was 100%; in experiment [15], 104%; in [19] it was 112%; in [20] it was 85.4%; in experiment [17], 99.9%.

Take `CCOc1ccc(N(C)c2ccc(/C=C/C3=[N+](C)c4ccccc4C3(C)C)cc2)cc1`: the growth in experiment [1] is 18.9%; in [2], -25.1% (active); in experiment [3], 41.6%; in experiment [4] it was 26.8%; in [5], -82.8% (active); in experiment [6], 0.484% (active). In addition, the growth in experiment [7] is 2.07% (active); in experiment [8], 28.5%; in experiment [9], -48.1% (active); in experiment [10] it was 19%; in experiment [11], -45.9% (active); in [13] it was 2.99% (active). The growth in experiment [18] was 3.71% (active); in experiment [14], -16.1% (active); in experiment [15] it was -95.9% (active); in experiment [16], -2.85% (active); in [19] it was 42.6%; in experiment [17], -25.4% (active).
